Columns and labels:
Assay in all cases: PBM binding z-score (relative to random genomic background probes); higher = stronger binding; sequences stand for … in GC…GCGATTGACAGCGTAGAATGAAGG
[1] = test system: RARb homodimer (NR concentration 270 nM)
Summary of the method: (§1)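 The probes on custom Agilent 4×180K protein-binding microarrays were double-stranded, with 34-nt variable regions bearing direct-repeat seeds, single-nucleotide variants, half-site ablations and random human genomic background sequences. Incubation lasted 1 h with ligand-free nuclear receptor dimers in PBS pH 7.4, 2% milk, 0.02% Triton X-100, 1 mM DTT, 0.2 mg/mL BSA and 0.4 mg/ml salmon testes DNA. Antibodies against each partner (one per run) detected bound dimers, and fluorescence scans were regression-normalized. Binding z-scores take the random background probes as reference.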

[2] = test system: RARg:RXRa (NR concentration 270 nM, RXRa partner concentration 90 nM)
Summary of the method: as §1

[3] = test system: RARg homodimer (NR concentration 270 nM)
Summary of the method: as §1

[4] = test system: RXRa DBDmut IVT, anti-RXR (DBD mutation: RXRa K156A/R161A, NR concentration 90 nM)
Summary of the method: as §1

[5] = test system: RXRa homodimer (NR concentration 180 nM)
Summary of the method: as §1

[6] = test system: THRa:RXRa (NR concentration 90 nM, RXRa partner concentration 90 nM)
Summary of the method: as §1

[7] = test system: THRa homodimer (NR concentration 90 nM)
Summary of the method: as §1

[8] = test system: VDR homodimer (NR concentration 270 nM)
Summary of the method: as §1

Row | Sequence | PBM binding z-score [1] | PBM binding z-score [2] | PBM binding z-score [3] | PBM binding z-score [4] | PBM binding z-score [5] | PBM binding z-score [6] | PBM binding z-score [7] | PBM binding z-score [8]
1 | AGAATGCGGTTATACGTAGATCAGGGAAGAAAGT | -0.25 | 0.0152 | -0.0583 | -0.501 | 0.067 | -0.31 | -0.634 | -0.661
2 | TCTTGTAGATCAACAGGAGGTTAAGAGAGATCGA | 0.58 | 1.1 | 0.453 | 0.0129 | 0.887 | 1.01 | -0.746 | -0.539
3 | GCGAGTGGGGCAAAGCAGGTTACCATAAGGTTGG | 1.29 | 0.324 | 0.332 | -0.292 | 0.339 | 2.93 | 0.0981 | -0.134
4 | TCATATAGGTAAACAGGTGAAAGTACGTAAGTTA | 0.897 | 0.775 | 0.637 | 1.58 | 1.31 | 0.952 | 0.331 | 0.523
5 | GATACAGGGTCAGCTAGAGACCAGAGTATGGAAA | 2.5 | 4.48 | 4.19 | 0.915 | 3.99 | 2.5 | 0.211 | 0.881
6 | CCGACTGGGGCAGAAAGGTTACCGTACCATCCGG | 2.49 | 1.52 | 1.28 | -0.805 | 1.84 | 1.18 | -0.556 | -0.155
7 | TTACCAAGGTGAAGGCCGTTGATCCCTCTGTAGA | 0.648 | 0.161 | 0.236 | -0.411 | 0.286 | 1.57 | 0.252 | -0.421
8 | CGTAAAAGTTCAAGGTAACGTAACAGAAAGCAGC | 3.55 | 4.73 | 5.27 | 4.27 | 3.81 | 2.92 | 1.17 | 2.67
9 | CTCGAAAGGTCGGTTGAGGTGAGTCTACGGATAA | 2.36 | 2.73 | 2.99 | 1.03 | 2.34 | 5.01 | 1.58 | 0.44
10 | CCGACTGTGGCAGAAAGGTTACCATACCATCCGG | 1.82 | 1.02 | 0.761 | -0.111 | 1.47 | 0.958 | -0.0743 | -0.259
11 | GCTGGTTGGTCAGTAAAAGGTCACACACCGGTCG | 5.18 | 5.81 | 5.42 | 0.18 | 5.73 | 3.5 | 2.21 | 2.29
12 | CTACCAAGGGGAACAAGGTCGTTGATTACTATTC | 1.09 | 0.406 | 0.334 | 0.885 | 0.759 | 1.76 | 1 | 2
13 | TCATATAGGTAATACAGGTTAAAGTCGGCATCTA | 0.936 | 0.979 | 0.696 | 2.04 | 1.63 | 1.35 | 0.204 | 0.629
14 | CAAACTAGGTCACAGAGGTCAAAGGCCGTGCGTA | 5.17 | 7.3 | 7.71 | 3.23 | 8.06 | 4.42 | 2.89 | 6.86
15 | CCTAGAAGGCCAATCTGGGTCACTCAAGGCTTGA | 2.78 | 1.98 | 2.37 | 0.567 | 1.55 | 4.27 | 0.262 | 0.0868
16 | CCTACTGGGCCAAGATCATTGATCAGTCAAAGCA | -0.51 | -0.246 | -0.13 | -0.666 | -0.589 | -0.314 | -0.633 | -0.179
17 | TGTGCTAGGTCAGTTGGTCAGCTAACGAGCTGCC | 2.66 | 2.6 | 3.48 | -0.535 | 0.793 | 1.14 | -0.0529 | -0.504
18 | AGAACGAGGTTACCAAAGATCAGGGAAACGCTTG | 0.645 | 1.94 | 1.91 | 0.737 | 2.66 | 2.31 | 0.23 | 0.242
19 | GGAACGAGGGCATTCGAGCTGATAGCATGGCGAT | 0.164 | 0.737 | 1.2 | 2.72 | 0.444 | 0.7 | -0.936 | 1.53
20 | GCTGCTAGGTCATCTGATGGTCAGCTAAAGCTCG | 3.52 | 5.15 | 4.96 | 2 | 2.79 | 2.97 | 0.735 | 0.443
21 | CAAACTATGTCAAGAGGTCAAAGTCCGCTTCCCG | 4.59 | 5.95 | 5.29 | 2.09 | 6.87 | 3.65 | 1.79 | 4.22
22 | ATCTCTAGGTAAACTTCAGTGAAAGATCGATAGA | 0.191 | 0.307 | 0.513 | 0.168 | 0.222 | 0.667 | 0.466 | 0.34
23 | CGTCCAAGGTCAAGGTCAGTGACAGAGACTCGAA | 5.06 | 6.76 | 7.62 | 3.72 | 6.77 | 4.35 | 3.7 | 3.35
24 | CCTAGTTGGTCAGGACGTCACACACCGGATATGA | 0.767 | 0.464 | 0.776 | 0.386 | 0.296 | 0.673 | 1.03 | 0.558
25 | ACTACAGGGTCACTAGGCCAGAGTAGGTACGAAT | 3.08 | 4.68 | 4.59 | 2.54 | 4.84 | 3.33 | 0.948 | 1.82
26 | TCTAGCAGGCCAGAGGGTCACTGAAGAGGTACGG | 2.72 | 2.74 | 1.97 | -0.0936 | 2.63 | 1.7 | -0.233 | 0.299

Row | Sequence | PBM binding z-score [1] | PBM binding z-score [2] | PBM binding z-score [3] | PBM binding z-score [4] | PBM binding z-score [5] | PBM binding z-score [6] | PBM binding z-score [7] | PBM binding z-score [8]
27 | CCTAGGAGGACAGAAGGTCAGAGCTGTCCGCTTT | 3.34 | 3.28 | 2.78 | 0.179 | 1.84 | 2.25 | -0.21 | -0.00238
28 | TCGAGTAGGTTAGTCGGTGCATTCAGCCAACATA | -0.0982 | -0.434 | -0.407 | 0.415 | -0.152 | -0.374 | -0.377 | 0.902
29 | GGAACGAGGGCAAAGTTGATTGCATCTGTCGACG | 1.13 | 1.89 | 1.34 | 2.7 | 1.76 | 1.36 | -0.0538 | 1.55
30 | ATCTCTAGGTAACAAGTTCAGTCAAAGAGAGGAC | 1.92 | 1.45 | 1.43 | 1.09 | 0.866 | 1.62 | 1.12 | 2.65
31 | TAGCCTAGGTCATTGGCCAGTATACCACGCGAAC | 2.76 | 3.66 | 3.92 | 1.68 | 3.22 | 2.66 | 0.992 | 1.26
32 | TCTTGTAGATCAACAGGACGTTAAGAAAGATCGA | -0.694 | 0.531 | 0.151 | 0.714 | 0.45 | 0.0444 | -0.626 | -0.395
33 | CGTCCAAGGTCAGCACGTCAGTGAAAGCGACGTG | 4 | 5.13 | 5.75 | 2.51 | 3.83 | 3.43 | 1.9 | 0.904
34 | AGAACGAGGTTATACGTAGATCAGGGAAGAAAGT | 0.438 | 1.69 | 1.07 | 1.54 | 2.02 | 1.41 | 0.179 | 0.807
35 | AGAACGAGGGCAATGAGTTGGTAGCACGGGTGGC | 0.799 | 0.857 | 1.09 | 1.47 | 0.619 | 0.555 | -0.125 | 1.98
36 | TGTCAAAGATCAAAGGTAACGTAAGTATCCACAC | 0.261 | 1.26 | 0.761 | -0.668 | 2.36 | 1.54 | -0.401 | -0.267
37 | GATACAGCGTCAGCTAGAGGCCAGAGTATGGAAA | -0.524 | -0.0653 | 0.0489 | -0.648 | -0.444 | -0.787 | -0.942 | -0.804
38 | AGAATGAGGTTAAGATCAGGAAAACAGAATACAT | 0.79 | 2 | 1.73 | 0.917 | 2.65 | 2.28 | 0.529 | 0.435
39 | CCTACTGGGCCAAATAGGTCATTGATGCCGATAA | 2.48 | 2.17 | 2.25 | -0.057 | 2.2 | 1.67 | -0.13 | 0.916
40 | CATACAGGGTCAGCTAGGCCGGAGTAGGGACGGC | 3 | 4.28 | 4.35 | 1.18 | 3.93 | 2.78 | 0.818 | 0.84
41 | AGAATGAGGTTATTCGTAGATCAGGGAAGAAAGT | 0.677 | 1.86 | 0.782 | 2.5 | 2.29 | 2.32 | 0.475 | 1.07
42 | CCTTACGGGTCACTGACAGGTTATAGCATTTGGA | 3.39 | 6.19 | 4.95 | 1.95 | 5.59 | 2.98 | 0.283 | 1.03
43 | TTAGACAGGTGAAGGTAACTCAGGTACGCAGTCG | 0.861 | 0.559 | 0.81 | -0.329 | 0.753 | 1.48 | 0.377 | 0.53
44 | CCTAATAGTTGACCATAAGGGCAACCGAAGCTCG | 2.04 | 1.61 | 1.18 | 0.375 | 0.786 | 2.02 | 0.988 | 0.915
45 | AGTCAAAGTTCTCTAGGTAACGTAAGATTCAGCT | 0.137 | 0.139 | 0.523 | 0.597 | 0.0862 | 0.903 | 0.459 | 0.273
46 | CGAACTAGGTCATTGACAGTACAGTGAATAGTAA | 2.62 | 3.89 | 4.03 | 2.62 | 2.48 | 2.48 | 0.979 | 0.986
47 | CCTAGCTGGTCAAGGTCACACACGCTATAGGTAC | 4.06 | 4.56 | 4.74 | 1.82 | 4.92 | 3.97 | 3.76 | 2.88
48 | TCGCGTAGGTTACCAATGGGGCATTCAGCTTTCT | 0.809 | 1.42 | 0.306 | 0.302 | 0.572 | 0.107 | -0.509 | -0.338
49 | ACTATTAGTTGGGACGAGGGCAACCGATAGGTTG | 1.37 | 0.644 | 0.82 | 0.0733 | 0.516 | 1.64 | 0.629 | 1.12
50 | GCTAGCAGGCCATTTGTGTCACTCAATGACGGGC | -0.0499 | -0.217 | 0.011 | 0.131 | -0.25 | -0.583 | -0.967 | -0.895
51 | CTACCAAGGTGAACAAGGTCGTTGCTTACTATTC | 2.09 | 1.83 | 1.34 | 1.73 | 2.12 | 3.15 | 2.03 | 2.89
52 | CAAACTAGGTCACCGGAAGGTCAGAGTCCGCATG | 5.45 | 7.9 | 7.02 | 1.63 | 5.06 | 4.19 | 2.73 | 2.14
